Laboratory results from PubChem BioAssay AID463173 (ICCB-Longwood Screening Facility, Harvard Medical School, 2010).
About 1,700 (3.3%) of roughly 52,000 compounds were called active. The sample holds actives, similar compounds and a random draw of the others, so the mix is not that of the screen. Unmarked numbers belong to inactive results. Cut-off read from the data, not from the text of the source: active = survival mostly below about 52% (no sharp cut-off); inactive = mostly above about 56%.

System: Wild type
Experiment: S. aureus survival, RN4220 and DeltatarO strains – OD600, teichoic acid synthesis inhibitors, primary screen (AID 463173)
Conditions: S. aureus RN4220 wild type/DeltatarO growth, OD600, 18 h, active compounds read low, screened at 18.75 µg/mL (by protocol)

Row | SMILES | survival
1 | Cc1nn2c(-c3ccccc3)cc(-c3ccccc3)nc2c1-c1ccc(Cl)cc1 | 86%
2 | COc1cccc(-c2cc(C(F)(F)F)nc(NCCc3ccc(OC)c(OC)c3)n2)c1 | 25%
3 | CCOC(=O)c1noc2ncn(CC(=O)Nc3ccccc3OC)c(=O)c12 | 133%
4 | CC(NC(=O)C(=O)Nc1c2c(nn1-c1ccc(F)cc1)CSC2)c1ccccc1 (centres undefined) | -4% (active)
5 | c1ccc(N2CCN(c3ncnc4c3nc3n4CCCCC3)CC2)cc1 | 72%
6 | CCCCNC(=O)c1ccc(-c2nc(CS(=O)(=O)c3ccc(C)cc3)c(C)o2)cc1 | 83%
7 | COc1ccc(-c2nc3ccccc3o2)cc1NC(=O)c1ccc(-c2ccc(C)c(Cl)c2)o1 | 73%
8 | Cc1ccc(-c2cc3ncc(C(=O)c4cc([N+](=O)[O-])ccc4O)cn3n2)cc1 | 15% (active)
9 | O=C(c1noc2c1CCCCC2)N1CCN(c2cccc(C(F)(F)F)c2)CC1 | -3% (active)
10 | COc1ccccc1NC(=O)COC(=O)CC(C)(C)CC1=NS(=O)(=O)c2ccccc2N1 | -3% (active)
11 | CCc1ccc(OCC(=O)Nc2ccc3oc(-c4ccc(OC)cc4)nc3c2)cc1 | 79%
12 | Cc1cc(C(F)(F)F)nn1-c1nc(-c2ccccc2)cc(C(F)(F)F)n1 | 13% (active)
13 | COc1cccc(Nc2sc(C(=O)c3ccc(F)cc3)c(N)c2C(=O)NCc2ccc(C)cc2)c1 | 63%
14 | CCC(C)c1ccc(OCC(=O)Nc2ccc(-c3nc4ncccc4o3)cc2)cc1 (centres undefined) | 60%
15 | CCOC(=O)/C(C#N)=C(\O)c1ccccc1 | 104%
16 | COC(=O)c1ccccc1NC(=O)CSc1nnc2cc(C)c3cc(C)cc(C)c3n12 | 72%
17 | COc1cc2c(cc1OC)C(COc1ccc(F)cc1)N(C(=O)c1ccc(S(=O)(=O)N3CCCC3)cc1)CC2 (centres undefined) | 88%
18 | Cc1ccc(NC(=O)c2oc3ccccc3c2NC(=O)C2CCCCC2)cc1 | 4% (active)
19 | Cc1cccc(CSc2nnc3[nH]c(=O)cc(-c4ccccc4)n23)c1 | 80%
20 | Cc1cc(C)cc(-n2nnc(-c3nsc(NC(=O)c4ccccc4Cl)n3)c2C)c1 | 49%
21 | O=c1c2cc3c(cc2n(Cc2ccccc2)c(=O)n1Cc1nc(-c2ccccc2)no1)OCO3 | 112%
22 | Cc1cc(C(=O)N2CCN(c3ccccc3)CC2)c2c(C)nn(-c3cccc(F)c3)c2n1 | 63%
23 | Nc1cc(=O)[nH]c2n[nH]c(=S)n12 | 111%
24 | COc1ccccc1Cn1cc(C(=O)c2ccc(C)cc2)c(=O)c2cc3c(cc21)OCCO3 | 83%

Row | SMILES | survival
25 | O=C(/C=C/c1cn(CC(O)CN2CCCCCC2)c2ccccc12)c1ccccc1 (centres undefined) | 67%
26 | CCc1c(C)nc2nncn2c1Nc1cccc(C)c1 | 91%
27 | COc1cc(OC)c(NC(=O)Cn2c(=O)nc(-c3ccccc3)c3ccccc32)cc1Cl | 68%
28 | COc1ccc(C)cc1NC(=O)NCc1cccn1Cc1ccccc1 | 98%
29 | COc1ccc2c(c1)Cc1sc(NC(=O)c3cccc(F)c3)nc1-2 | 69%
30 | COc1ccc(C(=O)Nc2ccccc2-c2nc3ccccc3s2)cc1OC | -6% (active)
31 | COCc1nc2ccccc2n1CCOc1cccc(C)c1 | 53%
32 | CCCSCCCNC(=O)C1CCCN(C(=O)c2cnn(-c3ccccc3)c2-n2cccc2)C1 (centres undefined) | 107%
33 | N#Cc1c(N2C(=O)C3C4C=CC(C4)C3C2=O)sc2c1CCCC2 (centres undefined) | 108%
34 | CCn1c(CNC(=O)c2ccc(OC)cc2)nnc1SCC(=O)Nc1cccc(C)c1 | 119%
35 | Cc1ccccc1CNC(=O)C(=O)NCC(c1cccs1)S(=O)(=O)c1ccc(Cl)cc1 (centres undefined) | 74%
36 | CC(=O)c1cccc(NC(=O)c2cc(-c3ccc4c(c3)OCCO4)on2)c1 | 77%
37 | Cc1ccc(-n2c(SCC(=O)c3ccccc3)nc3c([nH]c4ccccc43)c2=O)cc1 | -6% (active)
38 | Cc1nc2c(C(=O)NCCc3ccc(Cl)cc3)c[nH]n2c(=O)c1Cc1ccc(Cl)cc1 | -14% (active)
39 | CCNS(=O)(=O)c1ccc(S(=O)(=O)N(Cc2ccccn2)C2CCCCC2)cc1 | 107%
40 | COc1ccc2c(c1)c1c(c(=O)n(-c3ccc(C)cc3)c(=O)n1CC(=O)NCc1ccc(C)cc1)n2C | 70%
41 | CCOc1ccccc1CNC(=O)c1ccc(Cn2c(SCc3ccccc3)nc3cccnc32)cc1 | 69%
42 | Cc1ccc(Cl)cc1NC(=O)CN1C(=O)c2cccc3cccc1c23 | 71%
43 | O=S(=O)(Nc1nc2n(n1)C(c1ccc(F)cc1)C=C(c1ccccc1)N2)c1ccc(Cl)cc1 (centres undefined) | 14% (active)
44 | CCc1ccc(S(=O)(=O)c2cnc3ccc(OC)cc3c2N2CCCC(C)C2)cc1 (centres undefined) | 2% (active)
45 | COc1cccc(-c2nc(SCc3cc(=O)c4ccc(C)c(C)c4[nH]3)n[nH]2)c1 | 97%
46 | Cc1cc(O)c(C(c2ccccc2)N2CCCCC2)c(=O)n1Cc1ccco1 (centres undefined) | 77%
47 | COc1cccc(Cn2cc(C(=O)c3ccccc3)c(=O)c3cc4c(cc32)OCO4)c1 | 84%
48 | COc1ccc(/C=C/C(=O)Nc2ccc(Cl)c(Cl)c2)cc1OC | 5% (active)

Row | SMILES | survival
49 | Cc1cccc(OCC(=O)Nc2cccc(-c3nc4ccccc4s3)c2)c1 | 5% (active)
50 | Cc1ccc(-c2cc(C(=O)O)n(Cc3ccccc3)n2)cc1 | 63%
51 | Fc1ccc(-c2noc3ncnc(NCC4CCN(Cc5ccc(Cl)cc5)CC4)c23)cc1 | 81%
52 | CCOc1cc(CNc2ccc(O)cc2)ccc1OCc1ccc(Cl)cc1 | 10% (active)
53 | CCOC(=O)c1ccccc1NC(=O)Cc1c(C(=O)O)c(C)cn1C | -1% (active)
54 | CC1CCCN(C(=O)Cn2ncc3c([nH]c4ccccc43)c2=O)C1 (centres undefined) | 81%
55 | CCOCCCn1c(=N)c(S(=O)(=O)c2ccc(C)cc2)cc2c(=O)n3cccc(C)c3nc21 | 77%
56 | Cc1ccc(C)n1-c1c(C(=O)NCC(C)c2ccccc2)sc2ncccc12 (centres undefined) | 73%
57 | CCOC(=O)c1c(C)[nH]c(C)c1S(=O)(=O)NCC(=O)Nc1cc(C)ccc1OC | 75%
58 | Cc1ccc(OCCn2c(CNc3ccccc3C)nc3ccccc32)cc1 | 57%
59 | O=[N+]([O-])c1ccc(S(=O)(=O)NCc2nc3cccnc3n2Cc2ccccc2Cl)cc1 | 74%
60 | CC(=O)N1c2ccc(S(=O)(=O)NCC3CCC(C(=O)Nc4cccc(C)c4)CC3)cc2CC1C (centres undefined) | 91%
61 | CNC(=O)CSc1ncnc2sc3c(c12)CCCC3 | 104%
62 | CCc1ccc(NC(=O)CC2C(=O)OCCN2CC)cc1 (centres undefined) | -15% (active)
63 | Cc1ccccc1CCNC(=O)c1cc2ccccn2n1 | 84%
64 | COc1ccc(-c2nn(C)c3sc(C(=O)NCCN(C)C)cc23)cc1OC | 82%
65 | O=C(CN1CCC(NC(=O)C2CCCCC2)CC1)Nc1cccc(F)c1 | 111%
66 | CCOC(=O)c1cnc2c(C)cccc2c1Nc1ccc(OC(C)C)cc1 | 3% (active)
67 | COCC(=O)Oc1c(Sc2ccc(C)cc2)c(C)nn1C(C)(C)C | 69%
68 | CCc1nn2c(=O)cc(COC(=O)c3cccc(NC(=O)COc4ccccc4F)c3)nc2s1 | 124%
69 | CCn1c2ccccc2c2cc(CN3CCN(Cc4ccccc4Cl)CC3)ccc21 | 1% (active)
70 | COc1ccc2c(Sc3ccccc3)c(C(=O)NCc3ccc(OC(C)C)cc3)[nH]c2c1 | 125%
71 | COc1ccc(-n2nc(-c3ccc(C)cc3)c3cnc4cc(F)c(F)cc4c32)cc1 | 85%
72 | CCOc1ccc(OC(=O)c2c(-c3ccccc3Cl)noc2C)cc1 | 59%

Row | SMILES | survival
73 | CCc1nnc(SCc2nc(-c3ccc(OC)cc3)oc2C)c2cc3sccc3n12 | 86%
74 | COc1ccc(C2=NC(c3ccncc3)=Nc3ccc(Br)cc3N2)cc1 | 94%
75 | COC(=O)/C=C1/C(=O)N(C(C)=O)c2ccccc21 | 108%
76 | Cc1ccc(CNC(=O)c2cc3c(s2)-c2ccccc2SC3)cc1 | 120%
77 | CCCCn1c(=O)c2oc3ccccc3c2n(Cc2ccc(OC)cc2)c1=O | 115%
78 | Cc1ccc(CNC(=O)c2c[nH]n3c(=O)c(Cc4ccc(Cl)cc4)c(C)nc23)cc1 | -14% (active)
79 | COc1ccc(S(=O)(=O)c2cc3cc(C(C)(C)C)cc(O)c3oc2=O)cc1 | 10% (active)
80 | COCCCNC(=O)c1[nH]c2ccccc2c1Sc1ccc(C)cc1 | 81%
81 | Cc1ccc(C(=O)Nc2ccc(-c3nc4ccccc4s3)cc2C)cc1C | 73%
82 | O=C(CCS(=O)(=O)c1cc2c(cc1Cl)NC(=O)CO2)NCc1ccccc1Cl | 88%
83 | CCc1ccc(S(=O)(=O)NCc2nc3cccnc3n2Cc2ccccc2Cl)cc1 | 83%
84 | O=C(NCc1ccccc1Br)c1ccc(-n2cnc3cccnc32)cc1 | 152%
85 | CS(=O)(=O)c1ccccc1-c1nnc(NC(=O)c2ccc3c(c2)OCCO3)o1 | -6% (active)
86 | Cc1cccc(NC(=O)C2CCN(S(=O)(=O)c3ccc4c(c3)CCCN4C(=O)C3CCC3)CC2)c1 | 74%
87 | Cc1ccc(NC(=O)N2CCN(c3cc(-c4noc(C)n4)ccc3C)CC2)c(F)c1 | -6% (active)
88 | Cn1cnnc1SCC(=O)Nc1ccc(C#N)cc1 | 71%
89 | COc1ccc(N2CCN(C(=O)CN(c3cccc(C(F)(F)F)c3)S(C)(=O)=O)CC2)cc1 | 110%
90 | Cc1ccc(NC(=O)c2c(C)nn(-c3ccccc3)c2-n2cccc2)c(Cl)c1 | 78%
91 | CCC(=O)Nc1ccc(C(=O)CSc2nnc(-c3ccc(O)cc3)n2CC2CCCO2)cc1 (centres undefined) | 103%
92 | CCOC(=O)c1ccc2ncc(C(=O)OCC)c(Nc3ccc(C)c(Br)c3)c2c1 | 72%
93 | COc1cc(C2c3c(oc4ccccc4c3=O)C(=O)N2c2nncs2)cc(OC)c1OC (centres undefined) | 76%
94 | COC(=O)c1ccc(NC(=O)Cc2coc3cc(C)ccc23)cc1 | 106%
